RGS4 inhibitor: blocks human RGS4-accelerated GTP hydrolysis; Transcreener GDP fluorescence polarization, RGS4-accelerated GTP hydrolysis; P49798; hit rate 0.039% among 390,000; Potency, µM (top dose mostly 114 µM), for the others: at the top dose activity change, negative = inhibition, hits mostly inhibitors; also: % is scaled to controls: 0 for no effect and ±100 for the full control effect; nearly all actives have a fitted effect of over 75% in size
Target sequence (P49798 whole entry, looked up): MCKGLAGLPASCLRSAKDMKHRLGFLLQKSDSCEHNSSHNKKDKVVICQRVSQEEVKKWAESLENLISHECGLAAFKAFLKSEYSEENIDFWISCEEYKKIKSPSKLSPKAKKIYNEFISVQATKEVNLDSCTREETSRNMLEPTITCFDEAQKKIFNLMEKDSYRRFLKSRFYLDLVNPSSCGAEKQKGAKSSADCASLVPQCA
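MLSMR compounds (23 nl, pin-transferred) preincubated 10 min at room temperature with a 500nM (2x) first reagent, then RGS4 at 900nM (2x) plus Transcreener GDP mix added; fluorescence polarization (620/688 nm) read before and after 90 min at 30 °C.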
PTAP TSG101 blk: blocks PTAP/TSG101 interaction to inhibit HIV-1 budding. Q99816. Fluorescence polarization, FITC-PTAP peptide / Tsg101 binding. Potency, µM (titrated, usually from 115 µM), inactives show at the top dose activity change, negative = inhibition, most hits filed as inhibitors. 340,000 tested, under 10 active; active = well fitted inhibition curve with a large enough effect in the main read-out, with a control signal flat, not every such curve was filed as active; inconclusive = small, poorly fitted or top-dose-only effect, or effect the other way, or a change in a side signal; inactive = no such curve, though single readings can be large or run the other way; also: % of control where 0% means no effect
Target sequence (Q99816 whole entry, looked up): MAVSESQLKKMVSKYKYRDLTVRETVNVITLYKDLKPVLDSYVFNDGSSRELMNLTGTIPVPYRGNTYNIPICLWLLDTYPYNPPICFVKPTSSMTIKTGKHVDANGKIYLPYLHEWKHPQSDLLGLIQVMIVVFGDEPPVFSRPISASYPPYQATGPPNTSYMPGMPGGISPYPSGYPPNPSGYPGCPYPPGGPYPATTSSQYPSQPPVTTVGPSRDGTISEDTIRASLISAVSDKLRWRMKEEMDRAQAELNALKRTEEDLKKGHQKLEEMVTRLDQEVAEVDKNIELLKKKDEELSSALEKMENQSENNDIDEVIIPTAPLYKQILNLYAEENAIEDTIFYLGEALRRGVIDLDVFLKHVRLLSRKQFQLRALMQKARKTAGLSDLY
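Compounds were pin-transferred onto Tsg101 binding domain (10 uM final) in HEPES pH 7.5 buffer, then FITC-PTAP peptide was added at 50 nM final. After 20 min at RT, polarization reported peptide displacement across a qHTS concentration series.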
KB-V1 cytotox: KB-V1 MDR subline cytotoxicity; KB-V1 MDR cells viability, CellTiter-Glo, 72 h; Potency, µM (doses to about 46.1 µM), actives largely listed as cytotoxic; hit rate 3.4% among 400,000; AID 1347076; also: % is scaled to controls: 0 for no effect and ±100 for the full control effect; nearly all actives have a fitted effect of over 60% in size
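KB-V1, DMEM (no phenol red) + 10% FBS; cpd pin-transferred, titration series; 72 h, 37 degrees C; CellTiter-Glo, luminescence. Data normalized, curve-fit.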
MCF10A rerep: induces DNA re-replication in MCF 10a normal breast cells | MCF 10A DNA re-replication, Hoechst nuclear intensity, 48 h | Potency, µM (highest dose often 46.1 µM), for the others: at the top dose activity, positive = re-replication, hits mostly activators | hit rate 2.9% among 350,000; also: % of control where 0% means no effect; nearly all actives have a fitted effect of over 50% in size
SW480 rerep: DNA re-replication induction in SW480 cells; hit rate 1.8% among 340,000; SW480 DNA re-replication, Hoechst DNA content imaging, 48 h; Potency, µM (titrated, usually from 46.1 µM), without a hit: at the top dose re-replication activation, usual class: activators; also: % of control where 0% means no effect; nearly all actives have a fitted effect of over 55% in size
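Hoechst fluorescence of nuclei (405 nm excitation, 500-530 nm emission) measured by plate-scanning imager after 48 hr compound exposure at 37 C; re-replication scored as increased number of nuclei with elevated intensity.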
KB-3-1 tox: KB-3-1 parental cell cytotoxicity | AID 1347075 | KB-3-1 viability, CellTiter-Glo ATP luminescence, 72 h | Potency, µM (highest dose often 46.1 µM), usual class: cytotoxic | hit rate 1.4% among 400,000; also: % is scaled to controls: 0 for no effect and ±100 for the full control effect; nearly all actives have a fitted effect of over 60% in size
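Using CellTiter-Glo luminescence, growth of non-resistant KB-3-1 adenocarcinoma cells is assessed 72 h after pin-tool compound addition at 37 °C. Normalized responses across the concentration series yield fitted curves.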
* = called active by the depositor; i = inactive; ? = inconclusive; . = no result given; [ ] = remark or other dose. A selection: hits, their analogues and other compounds. The true share with any hit is near 6.6%. Unless noted, calls follow the shape of the dose curve; as a rule, active = well fitted curve in the direction sought with a large enough effect; inconclusive = small, poorly fitted or top-dose-only effect, or another doubt; inactive = no such curve, though single readings can be large; an effect the other way counts as inactive or inconclusive. Potency is read from the fitted curve at half-maximal effect.

SMILES | RGS4 inhibitor | PTAP TSG101 blk | KB-V1 cytotox | MCF10A rerep | SW480 rerep | KB-3-1 tox
COc1ccc2[nH]cc(CCNC(=O)c3cnn(-c4ccc(C)cc4)c3C3CCN(C(=O)OC(C)(C)C)CC3)c2c1 | 6% | . | i | . | . | i
CCOc1ccc(Cn2c3ccc(OC)cc3c3nc4ccccc4nc32)cc1 | -11% | ? | i | 5.8µM* | -4% | ?
CCc1ccc(NC(=O)COCc2cc(-c3ccc(F)cc3)on2)cc1 | -22% | . | i | . | . | i
CC1CCCCC12NC(=O)N(CC(=O)NCc1cccs1)C2=O (stereo unspecified) | . | . | i | . | . | i
CCOc1cc2sc(N3CCC(C(=O)Nc4ccccc4Cl)CC3)nc2cc1Br | -1% | . | i | . | . | i
COc1cc(NC(=O)CNS(=O)(=O)c2cccs2)cc(OC)c1OC | 17% | . | ? | . | . | i
CCOc1ccc(N(Cc2ccc(C(=O)O)cc2)S(=O)(=O)c2ccc(C)cc2)cc1 | -6% | -1% | ? | 3.7µM* | ? | ?
O=C(CSc1n[nH]c(-c2ccccc2Cl)n1)N1CCN(c2ccccc2)CC1 | -16% | . | i | . | . | i
CCOC(=O)CNC(=S)N(Cc1ccc(C)cc1)Cc1ccc(C)o1 | -19% | -1% | 16µM* | 16% | -3% | i
COc1ccc(CCn2c(=N)c(C(=O)NC3CCCCC3)cc3c(=O)n4ccccc4nc32)cc1 | -27% | 0% | ? | ? | ? | ?
COC(=O)c1ccc(-c2sc3nc(N4CCOCC4)c4c(c3c2N)CCCC4)o1 | 2% | -2% | i | ? | 0.63µM* | ?
CCCCOc1ccc(C(=O)N(Cc2ccc(C(C)C)cc2)C2CCS(=O)(=O)C2)cc1 (stereo unspecified) | -9% | . | ? | . | . | ?
O=C(NCc1ccncc1)C(=O)NCC(c1ccco1)N1CCN(c2ccccc2F)CC1 (stereo unspecified) | 15% | -2% | 2.3µM* | -3% | -4% | i
CCc1cc(=S)n2c([nH]c3ccccc32)c1C#N | ? | -8% | 5.8µM* | ? | ? | ?
N#C/C(=C\c1ccc(Cl)cc1Cl)c1nc(-c2cccc(Cl)c2)cs1 | -6% | . | . | . | . | .
CCOc1ccc(CNC(=O)c2ccc3c(c2)nc2n3CCCCC2)cc1 | 8% | . | . | . | . | .
CC1=CC(C)(C)Nc2ccc(OC(=O)C(Cc3ccccc3)N3C(=O)c4ccccc4C3=O)cc21 (stereo unspecified) | -41% | 1% | i | ? | 14% | i
COc1ccc(-c2ccc(SCC(=O)NCc3ccco3)nn2)cc1OC | 4% | -3% | 9.2µM* | 12% | -7% | i
Cc1c(CN(C)C)c2c(n1C)C(=O)c1ccc(Br)cc1-2 | 5% | -3% | i | 27% | ? | i
O=C(CC(SCCO)c1ccc([N+](=O)[O-])cc1)c1ccco1 (stereo unspecified) | 58% | -1% | i | 16% | 26% | 21µM*
CCCC1CCc2c(sc(NC(=O)OCC)c2C#N)C1 (stereo unspecified) | -18% | -1% | 5.8µM* | ? | 10µM* | ?
Cc1nnc(NC(=O)c2ccc3c(c2)C(=O)N(CC2CCCO2)C3=O)s1 (stereo unspecified) | 5% | -4% | i | 12µM* | ? | i
CCN(CC)C(=S)S | . | . | . | 6% | ? | .
CC(C)n1c(=O)c2c(O)cc(=O)oc2c2ccccc21 | 10% | 0% | 6.5µM* | ? | 13% | i
N=c1oc2ccc3ccccc3c2cc1-c1nc(-c2ccccc2)cs1 | 4% | ? | i | ? | -15% | i
SMILES | RGS4 inhibitor | PTAP TSG101 blk | KB-V1 cytotox | MCF10A rerep | SW480 rerep | KB-3-1 tox
Cc1ccccc1CN1N=C(/C=C/c2ccccc2)CCC1=O | 3% | -3% | ? | 0% | -1% | i
COc1cnc(-c2ccccc2)nc1OC | -26% | -12% | ? | -2% | -12% | ?
CCN(CC(=O)Nc1ccc2c(c1)OCCO2)CC(=O)Nc1ccccc1C(F)(F)F | -22% | -4% | 12µM* | 6% | -5% | i
CCN(CCNC(=O)Nc1ccc(Cl)cc1)c1ccccc1 | 10% | -2% | ? | 18µM* | ? | ?
COc1ccc(N2CCN(C(=O)c3ccc(Oc4ccc(C(F)(F)F)cn4)cc3)CC2)cc1 | -4% | -2% | ? | 5% | 1% | ?
Cc1ccccc1NC(=O)CSc1cn(CC(=O)N2CCCCCC2)c2ccccc12 | -8% | . | . | . | . | .
CCCCCCCC[n+]1c(C)n(-c2ccccc2)c2ccc(NC(C)=O)cc21 | -2% | -1% | i | 28% | 9% | 4.6µM*
O=C1/C(=C/c2c[nH]c3ccccc23)CCC/C1=C\c1c[nH]c2ccccc12 | -28% | ? | ? | 21µM* | ? | ?
CN=C1c2cc3cc(OC)ccc3n2CCN1Cc1ccccc1 | -12% | 0% | 16µM* | 21µM* | 11µM* | 8.2µM*
O=c1c2cc(N3CCOCC3)ccc2[nH]c(=S)n1Cc1cccc(Cl)c1 | -21% | -5% | ? | ? | 119% | i
COc1ccccc1Nc1ccc(NC(=O)c2cccc([N+](=O)[O-])c2C)cc1 | 21% | 1% | ? | -1% | 38% | 18µM*
N#Cc1nc(-c2ccc(OCc3ccc(Cl)cc3)cc2)oc1N1CCCC1 | -14% | . | ? | . | . | i
Cc1ccc(C)c(NC(=O)CN2C(=O)c3cccc4cccc2c34)c1 | -4% | . | i | . | . | i
CN(C)c1ccc(/C=C/C(=O)Nc2cccc([S+](=O)([O-])Nc3ccccc3F)c2)cc1 | . | . | i | . | . | i
CCN1CCN(CNC(=O)c2cnccn2)CC1 | -19% | -9% | 23µM* | 16% | 9% | ?
Cc1cc2ncn(-c3ncnc4sc5c(c34)CCC(C)C5)c2cc1C (stereo unspecified) | 1% | -2% | 13µM* | ? | 0% | i
CCCCN(C)/C=N/c1c(C#N)cnn1-c1ccc(C)cc1 | 12% | -4% | 5.8µM* | ? | 4% | ?
C=C1C=C(C(F)F)n2ncc(C(=O)NC(C)CC)c2N1 (stereo unspecified) | . | . | i | . | . | i
CCOC(=O)CC1(C)Oc2cc(Cl)ccc2N1S(=O)(=O)c1ccc(C)cc1 (stereo unspecified) | . | . | ? | . | . | 18µM*
CSC1=NSC2=NC(=O)/C(=C\c3coc4ccccc4c3=O)C(=N)N12 | ? | 35µM* | i | ? | -21% | ?
CC(=O)Nc1cc(N=Cc2ccc(O)cc2O)c(Cl)cc1Cl | ? | -9% | i | 21µM* | ? | i
CCOC(=O)N1CCC(N2CCN(c3cc(C)ccc3C)CC2)CC1 | -25% | -2% | 23µM* | 4% | -3% | i
CC(=O)C1=C(C)NC(SCC(=O)c2ccc(Cl)cc2)=C(C#N)C1c1ccco1 (stereo unspecified) | -37% | 36% | 21µM* | 12% | -4% | i
